# Assay results taken from article PMC11995724, “Antibiotic target discovery by integrated phenotypic and activity-based profiling of electrophilic fragments” (Cell chemical biology, 2025).
# Hit rate of the full screen: of about 3,200 compounds, about 75 (2%) showed an effect of 50% or more. The sample as a whole holds a higher share of strong results than the screen did.
# Tested on: T1, S. aureus MSSA476
# T1 construct: MSSA476
# Parameters: species or system S. aureus MSSA476 (TSB) or V. cholerae SAD30 (LB); 384-well bacterial growth screen at 25 uM, OD600 relative to DMSO control
# Conditions: 25 µM; inhibitor
row,Structure (SMILES),% of control remaining [%]
1,"CC(Cl)C(=O)c1ccc(Cl)cc1 (stereo not shown) [10-O04, 2-chloro-1-(4-chlorophenyl)propan-1-one]",129.063
2,"C=CC(=O)Nc1ccc(C(=O)N2CCC3(CC2)OCCCO3)cc1 [2-D16, N-(4-{1,5-dioxa-9-azaspiro[5.5]undecane-9-carbonyl}phenyl)prop-2-enamide]",123.586
3,"N#Cc1ccc(NC(=O)CCl)cc1Cl [4-N03, 2-chloro-N-(3-chloro-4-cyanophenyl)acetamide]",74.7022
4,"CCn1c(-c2ccccc2)c(C(=O)CCl)c2ccccc21 [10-E12, 2-chloro-1-(1-ethyl-2-phenyl-1H-indol-3-yl)ethan-1-one]",-0.3125
